PP1 counter: PP1-alpha (human) inhibition in PP5 counter-screen; 320,000 compounds, 0.9% hits; inhibition, % at 6.7 µM; AID 2235; purified PP1alpha, OMFP fluorescence; P62136;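 active = inhibition above the mean inhibition of all tested compounds plus 3 SD, computed separately for each screening campaign, cut at about 15% in these data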
Target sequence (P62136 whole entry, looked up): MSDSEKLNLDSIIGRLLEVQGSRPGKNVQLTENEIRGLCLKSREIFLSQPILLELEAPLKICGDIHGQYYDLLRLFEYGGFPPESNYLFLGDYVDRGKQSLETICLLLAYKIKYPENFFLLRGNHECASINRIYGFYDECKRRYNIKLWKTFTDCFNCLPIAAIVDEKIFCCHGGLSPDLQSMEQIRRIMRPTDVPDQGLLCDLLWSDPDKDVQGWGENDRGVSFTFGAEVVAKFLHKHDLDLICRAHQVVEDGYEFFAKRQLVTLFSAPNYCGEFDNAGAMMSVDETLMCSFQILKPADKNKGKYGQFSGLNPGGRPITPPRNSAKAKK
IDE act: boosts human insulin-degrading enzyme activity in HEK cells; P14735; FAbeta-B cleavage, fluorescence polarization; 0% vehicle, 100% cell-free pure enzyme wells; activation, % at 5.96 µM; 340,000 compounds, 0.073% hits;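 active = activation above the mean of all tested compounds plus 3 SD, set per screening campaign, cut at about 17% in these data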
SKKanGAS inh: blocks kanamycin growth of S. pyogenes SKKanGAS strain | BacTiter-Glo, 6 h | inhibition, % at 7.5 µM | 300,000 compounds, 1.3% hits | AID 1662;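 active = mean replicate score, as percent of positive control median, at least 50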;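 also: strain carries kanamycin resistance gene driven by streptokinase promoter and grows in 40 µg/ml kanamycin; loss of luminescence reflects streptokinase promoter inhibition or plain growth inhibition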
Exocytosis inh: blocks lytic granule exocytosis | 360,000 compounds, 0.66% hits | inhibition, % at 10 µM | TALL-104 LAMP-1 surface exposure, flow cytometry; cells stimulated with thapsigargin and PMA;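 active = inhibition above about 55%, limit read from the data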
PP5 inh: PP5 (human) phosphatase inhibition; P53041; inhibition, % at 6.7 µM; purified PP5c, OMFP substrate fluorescence; AID 1987; 320,000 compounds, 0.18% hits;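 active = inhibition above the campaign's mean inhibition across all tested compounds plus 3 SD, cut at about 9.5% in these data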
IDE cell inh: inhibitors of human insulin-degrading enzyme in cells; HEK cells, FAbetaB cleavage, fluorescence polarization; 320,000 compounds, 0.41% hits; inhibition, % at 5.59 µM;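 active = percent inhibition above the average of all tested compounds plus 3 SD, set per screening campaign, cut at about 16% in these data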;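 also: IDE supplied by intact live HEK cells; FP after avidin binding of uncleaved biotin substrate so inhibition keeps polarization high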
Hits are given with their value; . = inactive; ? = inconclusive; / = no result shown. Rows were chosen to be rich in hits. Some 2.8% of all compounds tested hit in one or more screens of this group.

SMILES	PP1 counter	IDE act	SKKanGAS inh	Exocytosis inh	PP5 inh	IDE cell inh
CC1CCC(C(C)C)C(OC(=O)Cn2c(-c3ccccc3)[n+](C)c3ccccc32)C1 (centres undefined)	.	.	.	.	.	.
O=C(Nc1nc2ccccc2n1Cc1ccc(Cl)cc1)c1ccco1	.	.	.	.	.	.
Cc1noc(C)c1C(=O)Nc1nccs1	.	.	?	.	.	.
C/C(=N\Nc1nnc(-c2ccccc2)c(-c2ccccc2)n1)c1cccc([N+](=O)[O-])c1	.	.	.	.	.	.
O=C(NC(=S)Nn1cnc2c(cnn2-c2ccccc2)c1=O)c1ccc(Oc2ccccc2)cc1	.	.	89	.	.	.
Cc1ccc(-n2nc3c(N4CCC(C(=O)NCc5ccc(C)o5)CC4)nnc(C)c3c2C)cc1	.	.	.	.	.	.
CO[C@H]1/C=C/O[C@@]2(C)Oc3c(C)c(O)c4c(O)c(c(C=NN5CCN(C)CC5)c(O)c4c3C2=O)NC(=O)/C(C)=C\C=C\[C@H](C)[C@H](O)[C@@H](C)[C@@H](O)[C@@H](C)[C@H](OC(C)=O)[C@@H]1C	.	.	/	.	.	.
O=C(O)CCN1C(=O)/C(=C/c2ccc(-c3nc4ccccc4s3)o2)SC1=S	.	.	.	98.2	.	.
CCCOCc1ccc(O)c2ncccc12	.	.	82	.	.	.
COc1cc(CNCc2ccccc2)cc(Cl)c1OC	.	.	.	.	.	.
O=C(CSc1ncnc2ccccc12)Nc1cc(S(=O)(=O)N2CCCCC2)ccc1Cl	16	.	.	.	.	.
COc1ccc(OC)c(NS(=O)(=O)c2cccc3cccnc23)c1	.	.	.	.	.	.
CC1CN(S(=O)(=O)c2ccc(C(=O)Nc3nnc(-c4ccc5c(c4)CCCC5)o3)cc2)CC(C)O1 (centres undefined)	.	.	93	.	.	.
CCOC(=O)c1c2c3c(cccc3[nH]c1=O)C(=O)c1ccccc1-2	.	.	.	.	.	.
COc1ccc(/C=C2/Sc3ccc(C(=O)N4CCc5ccccc5C4)cc3NC2=O)cc1	.	.	102	.	.	.
O=C(c1cccc(F)c1)N1CCN(S(=O)(=O)Cc2ccccc2)CC1	.	.	.	.	.	.
CCOc1ccc(C2C(C(=O)c3ccc(C)o3)=C(O)C(=O)N2c2nc(C)c(C(=O)OC)s2)cc1 (centres undefined)	17	.	.	.	.	.
CCOC(=O)/C(C#N)=N/Nc1c(C)n(C)n(-c2ccccc2)c1=O	.	/	.	.	.	.
CCC1CCCCN1S(=O)(=O)c1ccc(S(=O)(=O)N2CCN(S(=O)(=O)CC)CC2)cc1 (centres undefined)	.	18	.	.	.	.
COc1ccc(C2NCCc3c2[nH]c2ccccc32)cc1COc1ccc(F)cc1 (centres undefined)	17	.	.	.	.	.
O=C(C=C=Nc1ccccc1)C(=O)N=C=Cc1ccccc1	.	.	.	.	.	.
CC1(C)Cc2c(C#N)c(N3CCN(C(=O)c4ccccc4Cl)CC3)nc(-c3ccco3)c2CS1	17	.	.	.	.	.
O=C(NCCCN1CCCC1=O)C1CCN(S(=O)(=O)c2cccc(C(F)(F)F)c2)CC1	.	.	.	.	.	.
CCC1(C)Cc2ccccc2-c2nc(-c3ccccc3)oc(=O)c21 (centres undefined)	.	.	54.1	.	.	.
O=c1c2c3c(sc2nc(NCCO)n1CCc1ccccc1)CCCCC3	.	.	.	.	.	.
SMILES	PP1 counter	IDE act	SKKanGAS inh	Exocytosis inh	PP5 inh	IDE cell inh
CC1(C(=O)NS(=O)(=O)c2cccc(C#N)c2)CCN1C(=O)CC1CCCCC1 (centres undefined)	/	/	/	.	/	/
NC(=O)CSc1n[nH]c(=O)n1CCc1ccccc1	.	.	.	.	.	.
O=C(CS(=O)(=O)c1ccccc1)Nc1ccccc1Br	/	.	/	.	/	/
N#Cc1c(N)nc(Sc2ccc(Cl)cc2)c(C#N)c1-c1ccccc1Cl	.	.	75	79	.	.
CN1C(=O)/C(=C/c2cccc(Cl)c2)Sc2ccc(C(=O)N3CCOCC3)cc21	.	.	?	.	.	.
FC(F)(F)c1nc2nccnc2[nH]1	/	/	/	.	/	/
Cc1cc(C(=O)N/N=C/c2cc(Br)cc([N+](=O)[O-])c2O)c2ccccc2n1	.	.	106	.	.	.
COc1ccc(NC(=O)Cc2ccsc2)cc1S(=O)(=O)N1CCOCC1	.	.	/	.	.	.
CCC(C)OC(=O)C1=C(C)NC2=C(C(=O)C(C(=O)OC)C(C)C2)C1c1ccc(N(C)C)cc1 (centres undefined)	.	17	.	.	.	.
COc1ccc(CCNCC(O)COc2cccc(Br)c2)cc1OC (centres undefined)	.	.	.	.	.	.
Cc1nc(NC(=O)C(C)Oc2cccc(Cl)c2)sc1C(=O)N(C)C (centres undefined)	.	.	.	.	.	.
Cc1cc(=O)oc2cc(OCC(=O)N3CCN(C(=O)C4COc5ccccc5O4)CC3)ccc12 (centres undefined)	.	.	78	.	.	.
O=C(NC12CC3CC(CC(C3)C1)C2)c1cccnc1Cl	.	.	.	.	.	.
CCCC(=O)N1CCN(c2ccc(NC(=O)c3cc4ccccc4o3)cc2)CC1	.	.	/	.	.	.
CC1(C)OC(=O)NC1c1ccccc1 (centres undefined)	/	/	/	.	/	/
N#C/C(=C/N1CCOCC1)c1ccccc1	.	.	.	.	.	.
N=C(N)c1ccc(/C=C/c2ccc(C(=N)N)cc2O)cc1	.	.	100	.	.	.
COc1ccc(/C=N/NC(=O)c2cccnc2)cc1COc1ccc(NC(C)=O)cc1	.	.	.	.	.	.
CCOc1cc(CNCC2CCCO2)cc(Br)c1OCC(N)=O (centres undefined)	17	.	.	.	.	.
COc1cc(/C=N/NC(=O)c2cccnc2)ccc1OC(=O)c1ccc([N+](=O)[O-])cc1	.	.	.	76	.	.
Cc1c(/C=N/Nc2nc3ccccc3[nH]2)c2ccccc2n1C	.	.	88.2	84.8	.	.
CCOC(=O)c1c(-c2ccc(C)o2)csc1NC(=O)CSc1nnnn1-c1ccccc1	.	.	.	95	.	.
C=CCN(c1ccc(C(=O)NCCN2CCOCC2)cc1)S(C)(=O)=O	.	.	.	.	.	.
Cc1cccc(C(C)C)c1NS(=O)(=O)c1cn(C)nc1C	.	.	.	.	.	.
C#CCNC(=O)C[C@@H]1C[C@@]2(C(=O)OCC)CCCC=C2N(CCCCCCCC)C1=O	/	/	/	.	/	/
CC(C)(CO)NS(=O)(=O)c1ccc2c(c1)Cc1cc(S(=O)(=O)NC(C)(C)CO)ccc1-2	.	.	.	.	.	.
COc1cccc(C(=O)Nc2nnc(-c3ccc(Cl)cc3)o2)c1	.	.	88	.	.	.
